The values that follow come from PubChem BioAssay (EPA / NIEHS).

Inconclusive results are not listed. Active and inactive are the calls of the source. Rule for the calls: active = hit-call score of the fitted dose curve at least 0.9, where 1 is the maximum; inconclusive = response in the unintended direction; inactive = score below 0.9.

In assay [1] the target is human Casein Kinase 1-delta (CK1D), CSNK1D (gene 1453) (UniProt P48730). Nature of the assay: NVS_ENZ_hCK1D: NovaScreen (NVS) Enzymatic Assay for human Casein Kinase 1-delta (CK1D) (AID 2283148). The method in brief:
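Recombinant human CK1-delta, cell-free; fluorescent substrate with electrophoretic mobility-shift separation of product, read 1 h after dosing. Single 25 uM duplicate screen, then concentration-response up to 50 uM; loss of signal vs DMSO.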

Assay [2] has as its target human Esterase Plasma (ES), BCHE (gene 590) (UniProt P06276). Briefly: NVS_ENZ_hES: NovaScreen (NVS) Enzymatic Assay for human Esterase Plasma (ES) (AID 2283157). The gist of the method:
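Cell-free enzyme assay using esterase extracted from human plasma; colorimetric absorbance read 0.25 hour after dosing. Single-concentration duplicate screen at 25 uM, then concentration-response up to 50 uM; loss of signal scored against DMSO baseline.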

Assay [3] has as its target human FYN Proto-Oncogene, Src family Tyrosine Kinase (Fyn), FYN (gene 2534) (UniProt P06241). Nature of the assay: NVS_ENZ_hFyn: NovaScreen (NVS) Enzymatic Assay for human FYN Proto-Oncogene, Src family Tyrosine Kinase (Fyn) (AID 2283161). The method in brief: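 Recombinant enzyme with fluorescent substrate, product separated by electrophoretic mobility shift; read 1 h after dosing. Duplicate 25 uM single-point screen, actives retested in concentration series; loss of signal vs DMSO.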

For assay [4], the target named is human Janus Kinase 2 (Jak2), JAK2 (gene 3717) (UniProt O60674). Nature of the assay: NVS_ENZ_hJak2: NovaScreen (NVS) Enzymatic Assay for human Janus Kinase 2 (Jak2) (AID 2283169). The method in brief: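 Cell-free recombinant human JAK2 enzyme activity assay, fluorescence/electrophoretic mobility shift read 1 h after dosing. Screened in duplicate at 25 uM, then concentration-response up to 50 uM; activity as signal loss relative to DMSO.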

Assay [5] addresses human c-Jun N-terminal Kinases (JNK2), MAPK9 (gene 5601) (UniProt P45984). Nature of the assay: NVS_ENZ_hJNK2: NovaScreen (NVS) Enzymatic Assay for human c-Jun N-terminal Kinases (JNK2) (AID 2283171). The method in brief: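 Cell-free recombinant human JNK2 activity assay; fluorescent substrate and product separated by electrophoretic mobility shift, read 1 h after dosing. Primary duplicate screen at 25 uM; actives run in concentration-response up to 50 uM, relative to DMSO.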

The target in assay [6] is human LYN Proto-Oncogene, Src family Tyrosine Kinase (LynA), LYN (gene 4067) (UniProt P07948). Nature of the assay: NVS_ENZ_hLynA: NovaScreen (NVS) Enzymatic Assay for human LYN Proto-Oncogene, Src family Tyrosine Kinase (LynA) (AID 2283173). The gist of the method:
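Recombinant kinase with fluorescent substrate; product separated from substrate by electrophoretic mobility shift and read 1 h after dosing. Duplicate screen at 25 uM, then concentration-response up to 50 uM; activity scored as signal loss against DMSO.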

Assay [7] concerns the target human Colony Stimulating Factor 1 Receptor (CSF1R), CSF1R (gene 1436) (UniProt P07333). Nature of the assay: NVS_ENZ_hCSF1R: NovaScreen (NVS) Enzymatic Assay for human Colony Stimulating Factor 1 Receptor (CSF1R) (AID 2283150). The gist of the method: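 Cell-free recombinant human CSF1R kinase with fluorescent substrate, product separated by electrophoretic mobility shift; read 1 h after dosing. Primary screen at 25 uM in duplicate, actives then in concentration-response up to 50 uM, relative to DMSO.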

Assay [8] concerns the target Mitogen-activated protein kinase 3 (Homo sapiens) (UniProt P27361). Nature of the assay: NVS_ENZ_hMAPK3: NovaScreen (NVS) Enzymatic Assay for human Mitogen-Activated Protein Kinase 3 (MAPK 3) (AID 2283177). The method in brief: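 Cell-free enzymatic assay with recombinant protein and specific substrate; fluorescence and electrophoretic mobility shift read-out 1 h after dosing. Primary screen duplicate at 25 uM; actives then run in concentration-response up to 50 uM, loss of signal versus DMSO.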

The target in assay [9] is human Mitogen- and Stress-activated Protein Kinase-1 (Msk1), RPS6KA5 (gene 9252) (UniProt O75582). Nature of the assay: NVS_ENZ_hMsk1: NovaScreen (NVS) Enzymatic Assay for human Mitogen- and Stress-activated Protein Kinase-1 (Msk1) (AID 2283187). The gist of the method: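 Recombinant kinase with fluorescent substrate; product separated by electrophoretic mobility shift, read 1 h after dosing. Screened in duplicate at 25 uM; hits (e.g. ≥30% inhibition) tested in concentration–response up to 50 uM. DMSO baseline.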

Assay [10] has as its target human Dual Specificity Protein Phosphatase 3 (DUSP3), DUSP3 (gene 1845) (UniProt P51452). Briefly: NVS_ENZ_hDUSP3: NovaScreen (NVS) Enzymatic Assay for human Dual Specificity Protein Phosphatase 3 (DUSP3) (AID 2283152).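 Note: phosphatase activity of recombinant human DUSP3 on a fluorogenic substrate without cells.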 The method in brief:
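Cell-free assay with recombinant human DUSP3 and fluorogenic substrate, read by fluorescence intensity. Primary screen ran duplicate at 25 uM; actives followed up in concentration series; loss of signal versus DMSO scored.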

For assay [11], the target named is human Elastase, ELANE (gene 1991) (UniProt P08246). Briefly: NVS_ENZ_hElastase: NovaScreen (NVS) Enzymatic Assay for human Elastase (AID 2283153). The gist of the method: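 Cell-free elastase from human neutrophils, 1.5 h after dosing, activity read by absorbance. Primary screen in duplicate at 25 uM; hits (e.g., 30% inhibition) rerun in singleton concentration-response up to 50 uM, fitted versus DMSO.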

Assay [12] addresses human MAP Kinase-Activated Protein Kinase 2 (MAPKAPK2), MAPKAPK2 (gene 9261) (UniProt P49137). Briefly: NVS_ENZ_hMAPKAPK2: NovaScreen (NVS) Enzymatic Assay for human MAP Kinase-Activated Protein Kinase 2 (MAPKAPK2) (AID 2283178). The method in brief:
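Cell-free recombinant human MAPKAPK2 activity measured by fluorescence with electrophoretic mobility shift separation of substrate and product, 1 hr after dosing. Loss of signal versus DMSO; primary screen at 25 uM, concentration-response up to 50 uM.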

The target of assay [13] is human Matrix Metalloproteinase-7 (MMP7), MMP7 (gene 4316) (UniProt P09237). Nature of the assay: NVS_ENZ_hMMP7: NovaScreen (NVS) Enzymatic Assay for human Matrix Metalloproteinase-7 (MMP7) (AID 2283183). The method in brief:
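Cell-free fluorescence enzymatic assay read 1 h after compound addition, activity loss analyzed against DMSO. Primary duplicate testing at 25 uM; compounds meeting threshold rerun in singleton concentration-response up to 50 uM.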

Assay [14] concerns the target human Caspase 8 (CASP8), CASP8 (gene 841) (UniProt Q14790). Nature of the assay: NVS_ENZ_hCASP8: NovaScreen (NVS) Enzymatic Assay for human Caspase 8 (CASP8) (AID 2283146). The method in brief: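 E. coli-expressed enzyme was used in a cell-free fluorogenic substrate assay read 1 h after dosing. Loss of signal was scored relative to DMSO, and the primary screen was run in duplicate at 25 uM.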

In assay [15] the target is human Matrix Metalloproteinase-2 (MMP2), MMP2 (gene 4313) (UniProt P08253). Nature of the assay: NVS_ENZ_hMMP2: NovaScreen (NVS) Enzymatic Assay for human Matrix Metalloproteinase-2 (MMP2) (AID 2283184). The gist of the method:
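Cell-free recombinant MMP2 activity with a fluorescent substrate, read 1 h after dosing. Primary screen in duplicate at 25 uM; actives then run in concentration series; loss of signal fitted versus DMSO.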

Assay [16] concerns the target human Ephrin type-A Receptor 1 (EphA1), EPHA1 (gene 2041) (UniProt P21709). Nature of the assay: NVS_ENZ_hEphA1: NovaScreen (NVS) Enzymatic Assay for human Ephrin type-A Receptor 1 (EphA1) (AID 2283158).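 Note: activity is signal loss versus DMSO meaning EphA1 kinase inhibition.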 The gist of the method:
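Biochemical kinase assay run cell-free; 1 h incubation; readout is fluorescence with mobility-shift separation of product. Concentration-response up to 50 uM for actives from a 25 uM screen.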

Assay [17] has as its target human Matrix Metalloproteinase-3 (MMP3), MMP3 (gene 4314) (UniProt P08254). Briefly: NVS_ENZ_hMMP3: NovaScreen (NVS) Enzymatic Assay for human Matrix Metalloproteinase-3 (MMP3) (AID 2283185). The method in brief: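 Cell-free recombinant human MMP3 activity, fluorescence intensity read 1 h after dosing. Primary screen duplicate at 25 uM, actives retested in concentration series; loss of signal vs DMSO baseline.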

Assay [18] concerns the target CDK2 (gene 1017) (UniProt P24941). Nature of the assay: NVS_ENZ_hCDK2: NovaScreen (NVS) Enzymatic Assay for human Cyclin-Cependent Kinase 2 (CDK2) (AID 2283144). The method in brief: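 Cell-free recombinant human CDK2 with fluorescent substrate, product separated by electrophoretic mobility shift; 1 hr read. Primary screen at 25 uM in duplicate, actives retested in concentration-response up to 50 uM; loss of signal versus DMSO.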

The target in assay [19] is Collagenase 3 (Homo sapiens) (UniProt P45452). Nature of the assay: NVS_ENZ_hMMP13: NovaScreen (NVS) Enzymatic Assay for human Matrix Metalloproteinase-13 (MMP13) (AID 2283182). The gist of the method: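 Recombinant MMP13 cleaving fluorescent substrate, cell-free, measured 1 h after dosing. Primary duplicate screen at 25 uM; actives tested in concentration-response up to 50 uM; loss of signal relative to DMSO.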

human Colony Stimulating Factor 1 Receptor (CSF1R), CSF1R (gene 1436), sequence (P07333 whole entry, looked up): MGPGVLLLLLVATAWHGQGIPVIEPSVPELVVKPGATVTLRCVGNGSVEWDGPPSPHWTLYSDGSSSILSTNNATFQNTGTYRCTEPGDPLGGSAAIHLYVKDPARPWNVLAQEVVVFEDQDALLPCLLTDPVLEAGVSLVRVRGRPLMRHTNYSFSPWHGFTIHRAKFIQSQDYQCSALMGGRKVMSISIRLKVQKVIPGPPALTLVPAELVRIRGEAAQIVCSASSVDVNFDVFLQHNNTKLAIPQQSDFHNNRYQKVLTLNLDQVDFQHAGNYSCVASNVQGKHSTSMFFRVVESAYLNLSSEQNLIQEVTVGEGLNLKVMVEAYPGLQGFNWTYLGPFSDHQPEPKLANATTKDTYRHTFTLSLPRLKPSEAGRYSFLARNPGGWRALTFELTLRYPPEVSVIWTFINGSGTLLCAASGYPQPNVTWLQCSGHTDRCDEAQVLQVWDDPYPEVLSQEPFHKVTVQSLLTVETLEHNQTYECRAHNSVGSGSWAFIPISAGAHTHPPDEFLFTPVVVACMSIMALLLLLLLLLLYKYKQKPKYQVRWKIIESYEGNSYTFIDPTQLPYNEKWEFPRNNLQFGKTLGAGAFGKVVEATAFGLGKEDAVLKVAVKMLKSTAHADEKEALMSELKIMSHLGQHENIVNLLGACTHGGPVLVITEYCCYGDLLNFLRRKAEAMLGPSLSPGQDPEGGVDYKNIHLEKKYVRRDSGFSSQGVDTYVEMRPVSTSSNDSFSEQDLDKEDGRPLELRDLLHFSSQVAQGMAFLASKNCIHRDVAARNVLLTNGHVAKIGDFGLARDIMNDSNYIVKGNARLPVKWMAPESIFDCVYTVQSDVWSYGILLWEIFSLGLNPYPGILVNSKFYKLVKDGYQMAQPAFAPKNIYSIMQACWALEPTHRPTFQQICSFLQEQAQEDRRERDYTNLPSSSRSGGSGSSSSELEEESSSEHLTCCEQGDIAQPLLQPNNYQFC
human Janus Kinase 2 (Jak2), JAK2 (gene 3717), sequence (O60674 whole entry, looked up): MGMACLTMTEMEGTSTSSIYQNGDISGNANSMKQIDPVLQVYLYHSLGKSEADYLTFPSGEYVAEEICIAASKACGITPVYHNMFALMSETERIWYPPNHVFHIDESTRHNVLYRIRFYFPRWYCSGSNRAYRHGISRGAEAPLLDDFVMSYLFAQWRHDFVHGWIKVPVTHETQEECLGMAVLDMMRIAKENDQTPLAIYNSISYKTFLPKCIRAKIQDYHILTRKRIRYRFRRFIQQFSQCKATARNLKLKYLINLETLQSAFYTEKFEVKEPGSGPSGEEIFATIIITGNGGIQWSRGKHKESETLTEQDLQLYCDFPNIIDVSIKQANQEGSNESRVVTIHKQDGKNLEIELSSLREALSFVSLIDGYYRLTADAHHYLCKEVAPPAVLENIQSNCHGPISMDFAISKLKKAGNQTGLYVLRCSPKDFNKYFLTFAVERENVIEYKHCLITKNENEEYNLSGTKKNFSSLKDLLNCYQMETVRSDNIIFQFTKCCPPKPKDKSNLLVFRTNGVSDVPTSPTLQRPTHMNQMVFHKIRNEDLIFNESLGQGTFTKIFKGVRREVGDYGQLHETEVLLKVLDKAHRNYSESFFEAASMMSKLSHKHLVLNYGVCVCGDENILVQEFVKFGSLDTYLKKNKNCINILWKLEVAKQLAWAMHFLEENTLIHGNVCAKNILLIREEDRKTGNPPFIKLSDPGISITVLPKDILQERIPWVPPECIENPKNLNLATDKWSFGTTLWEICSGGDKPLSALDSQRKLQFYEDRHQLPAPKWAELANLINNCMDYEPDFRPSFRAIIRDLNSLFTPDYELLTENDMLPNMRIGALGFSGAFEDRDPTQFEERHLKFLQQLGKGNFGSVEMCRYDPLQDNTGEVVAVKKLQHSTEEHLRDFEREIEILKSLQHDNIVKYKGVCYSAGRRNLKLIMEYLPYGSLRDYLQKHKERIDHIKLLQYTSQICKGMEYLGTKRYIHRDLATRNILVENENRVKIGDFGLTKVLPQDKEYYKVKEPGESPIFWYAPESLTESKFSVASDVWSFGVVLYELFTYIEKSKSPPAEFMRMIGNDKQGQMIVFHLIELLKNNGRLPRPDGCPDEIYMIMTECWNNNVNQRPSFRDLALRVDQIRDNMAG
human Dual Specificity Protein Phosphatase 3 (DUSP3), DUSP3 (gene 1845), sequence (P51452 whole entry, looked up): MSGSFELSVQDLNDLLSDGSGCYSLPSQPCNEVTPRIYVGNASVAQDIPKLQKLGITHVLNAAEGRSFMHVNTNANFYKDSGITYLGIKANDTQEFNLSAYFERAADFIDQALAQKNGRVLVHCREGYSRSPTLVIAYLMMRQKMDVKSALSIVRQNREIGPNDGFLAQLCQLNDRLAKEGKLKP
human FYN Proto-Oncogene, Src family Tyrosine Kinase (Fyn), FYN (gene 2534), sequence (P06241 whole entry, looked up): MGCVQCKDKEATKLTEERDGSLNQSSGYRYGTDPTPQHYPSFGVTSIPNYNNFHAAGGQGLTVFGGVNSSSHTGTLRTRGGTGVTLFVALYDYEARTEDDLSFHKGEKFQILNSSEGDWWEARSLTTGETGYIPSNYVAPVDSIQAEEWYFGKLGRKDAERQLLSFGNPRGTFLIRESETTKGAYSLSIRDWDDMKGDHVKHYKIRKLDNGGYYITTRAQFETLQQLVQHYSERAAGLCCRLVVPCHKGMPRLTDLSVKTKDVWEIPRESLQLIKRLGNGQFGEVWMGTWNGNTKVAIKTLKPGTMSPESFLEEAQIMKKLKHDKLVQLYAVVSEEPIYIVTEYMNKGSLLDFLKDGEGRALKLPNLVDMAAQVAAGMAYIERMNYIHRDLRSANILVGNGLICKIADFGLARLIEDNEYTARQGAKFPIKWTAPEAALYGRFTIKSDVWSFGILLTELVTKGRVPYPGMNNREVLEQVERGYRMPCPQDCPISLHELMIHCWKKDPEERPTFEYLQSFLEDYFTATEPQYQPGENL
human Elastase, ELANE (gene 1991), sequence (P08246 whole entry, looked up): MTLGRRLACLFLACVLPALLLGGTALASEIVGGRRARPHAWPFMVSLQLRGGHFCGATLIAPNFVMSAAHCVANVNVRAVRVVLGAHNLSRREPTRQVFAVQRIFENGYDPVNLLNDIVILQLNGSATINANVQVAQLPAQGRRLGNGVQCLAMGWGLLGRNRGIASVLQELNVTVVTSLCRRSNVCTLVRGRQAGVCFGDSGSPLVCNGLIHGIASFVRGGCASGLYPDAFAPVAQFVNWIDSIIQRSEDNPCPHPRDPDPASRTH
human Casein Kinase 1-delta (CK1D), CSNK1D (gene 1453), sequence (P48730 whole entry, looked up): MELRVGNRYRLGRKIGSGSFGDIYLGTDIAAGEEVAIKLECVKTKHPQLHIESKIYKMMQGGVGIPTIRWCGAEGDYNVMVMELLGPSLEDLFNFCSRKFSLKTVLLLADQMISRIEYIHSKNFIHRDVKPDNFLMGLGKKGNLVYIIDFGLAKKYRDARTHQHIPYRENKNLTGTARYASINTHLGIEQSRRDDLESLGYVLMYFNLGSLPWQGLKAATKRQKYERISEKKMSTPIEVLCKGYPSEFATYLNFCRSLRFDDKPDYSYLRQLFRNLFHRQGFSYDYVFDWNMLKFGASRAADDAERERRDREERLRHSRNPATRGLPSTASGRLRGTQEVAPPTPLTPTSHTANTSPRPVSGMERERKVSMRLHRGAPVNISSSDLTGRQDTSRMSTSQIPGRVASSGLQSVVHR
human Esterase Plasma (ES), BCHE (gene 590), sequence (P06276 whole entry, looked up): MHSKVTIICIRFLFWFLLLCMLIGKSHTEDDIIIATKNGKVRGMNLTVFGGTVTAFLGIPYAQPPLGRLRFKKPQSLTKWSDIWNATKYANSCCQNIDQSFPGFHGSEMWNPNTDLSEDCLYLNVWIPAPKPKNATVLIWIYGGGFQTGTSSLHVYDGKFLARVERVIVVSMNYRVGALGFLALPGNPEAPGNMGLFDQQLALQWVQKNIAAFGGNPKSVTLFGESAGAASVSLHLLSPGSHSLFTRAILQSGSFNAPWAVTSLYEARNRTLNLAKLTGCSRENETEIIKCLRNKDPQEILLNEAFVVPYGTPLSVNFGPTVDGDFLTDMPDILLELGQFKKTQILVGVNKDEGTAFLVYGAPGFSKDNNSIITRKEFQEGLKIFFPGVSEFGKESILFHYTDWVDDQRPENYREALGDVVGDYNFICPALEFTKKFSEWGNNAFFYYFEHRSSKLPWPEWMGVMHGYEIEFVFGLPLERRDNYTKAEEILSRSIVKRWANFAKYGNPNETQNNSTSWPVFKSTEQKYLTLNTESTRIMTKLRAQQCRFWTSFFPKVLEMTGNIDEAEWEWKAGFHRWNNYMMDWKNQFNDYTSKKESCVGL
human Matrix Metalloproteinase-7 (MMP7), MMP7 (gene 4316), sequence (P09237 whole entry, looked up): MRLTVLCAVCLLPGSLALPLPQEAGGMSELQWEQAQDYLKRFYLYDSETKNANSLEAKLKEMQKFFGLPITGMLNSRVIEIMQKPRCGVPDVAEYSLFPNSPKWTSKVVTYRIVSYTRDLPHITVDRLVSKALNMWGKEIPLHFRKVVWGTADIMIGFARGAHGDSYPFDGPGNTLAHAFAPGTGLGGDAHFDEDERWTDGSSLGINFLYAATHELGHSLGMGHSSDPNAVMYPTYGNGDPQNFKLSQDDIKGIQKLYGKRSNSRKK
human MAP Kinase-Activated Protein Kinase 2 (MAPKAPK2), MAPKAPK2 (gene 9261), sequence (P49137 whole entry, looked up): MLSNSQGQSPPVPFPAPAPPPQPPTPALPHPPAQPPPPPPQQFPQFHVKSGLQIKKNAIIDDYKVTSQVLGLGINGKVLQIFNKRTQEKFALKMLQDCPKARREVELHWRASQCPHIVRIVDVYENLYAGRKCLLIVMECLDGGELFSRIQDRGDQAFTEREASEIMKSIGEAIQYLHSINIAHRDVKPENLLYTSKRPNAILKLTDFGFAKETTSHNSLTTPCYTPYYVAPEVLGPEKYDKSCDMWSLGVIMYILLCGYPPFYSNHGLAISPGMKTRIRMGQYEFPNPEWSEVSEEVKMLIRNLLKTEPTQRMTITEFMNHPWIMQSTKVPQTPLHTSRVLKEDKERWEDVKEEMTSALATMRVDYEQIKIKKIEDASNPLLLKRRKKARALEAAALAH

The term AC50 denotes the concentration giving half of the maximal activity seen. Regarding `CCN(CC)CCNc1ccc(CNC=O)c2sc3ccc(OC)cc3c(=O)c12`, the AC50 in [1] was 6.5 µM (active); in assay [2], 0.751 µM (active); in assay [3], 2.1 µM (active). The compound was classed as inactive in assay [4], in [5] and in assay [6].

On to `Cc1cc(CCN2CCN(c3nsc4ccccc34)CC2)cc2c1NC(=O)CC2(C)C`, for which the compound was classed as inactive in assay [7] and in [4]. Also, the AC50 in [2] was 22.2 µM (active).

With `CCCCCCCC(=O)O`, the compound was classed as inactive in assay [3], in assay [4], in assay [6], in assay [8] and in assay [9].

Regarding `CCCCCCCCCCCCCCCS(=O)(=O)Oc1ccccc1`, the result in assay [10], in [11] and in assay [4] was inactive.

For the compound `CCCCC(CC)COC(=O)CCCCC(=O)OCc1ccccc1` (stereo not given), the outcome in assay [2] was inactive.

As for `O=[N+]([O-])c1ccc(O)cc1`, the compound was called inactive in [12] and in assay [13].

Regarding `CCC(=C(c1ccc(O)cc1)c1ccc(OCCN(C)C)cc1)c1ccccc1`, in [3], the compound was called inactive.

With `c1ccc2cc3c(ccc4ccccc43)cc2c1`, the compound was called inactive in [14] and in assay [13]. In addition, in assay [11], the AC50 is 46.9 µM (active).

Take `CN1CCN(c2ccccc2/C=C2\SCCN(c3ccc(Cl)c(Cl)c3)C2=O)CC1`: the result in [4] and in assay [15] was inactive.

Consider `CC[C@H](c1ccc(O)cc1)[C@@H](CC)c1ccc(O)cc1`, for which the result in [12] and in [13] was inactive.

Take `NC(=O)N(O)[C@@H]1C=C[C@H](Oc2cccc(Oc3ccc(F)cc3)c2)C1`: the outcome in [2] was inactive.

For `O=c1c(-c2ccc(O)cc2)coc2cc(O)ccc12`, in assay [1], the result was inactive.

Take `ClC1=C(Cl)C(Cl)(Cl)C(Cl)=C1Cl`: in assay [10], the AC50 is 16.3 µM (active). Moreover, the outcome in assay [16] was inactive.

As for `CCCOC(=O)c1ccc(O)cc1`, the compound was classed as inactive in assay [7].

`CCCOc1sc(C(=O)N2CCC(c3cc(CN)ccc3F)CC2)c(C)c1Br`: the results for the AC50 in assay [10] and in assay [2] were 7.33 µM (active) and 8.81 µM (active), respectively. Also, in assay [17], the compound was called inactive.

With `CCCCCCCCCCCCc1ccccc1S(=O)(=O)O`, the call in assay [18] was inactive. Moreover, the AC50 in assay [1] is 17.4 µM (active); in assay [7], 17.3 µM (active); in assay [11] it was 38 µM (active); in assay [4], 18.5 µM (active); in [5], 29.6 µM (active); in [8], 18 µM (active). Further, the AC50 in [12] is 26.5 µM (active); in assay [19], 31.8 µM (active); in [17], 18.2 µM (active); in assay [9], 16.8 µM (active).

For the compound `CCc1nn(C2CCCCC2)c2cc(C3(C#N)CCC(C(=O)O)CC3)ccc12` (stereo not given), the AC50 in [19] is 19.4 µM (active).

As to `OC1CCC(C2CCCCC2)CC1` (stereo not given), the call in [2] and in assay [12] was inactive.
